From the supplement of paper PMC11732987, “Enantioselective OTUD7B fragment discovery through chemoproteomics screening and high-throughput optimisation” (Communications Chemistry, 2025)

How the values were obtained:
Test in all cases: log2 ratio of Biotin-Ahx-Ub-VS probe labelling (fragment/DMSO); higher = less target engagement (more negative = stronger competition), active = hit call of the paper (q ≤ 0.05, log2 ratio ≤ -1)
Conditions in all cases: compound concentration: 200 uM; treatment time: 3 h
USP34 = USP34 (UniProt Q70CQ2)
Summary of the method: (§1)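 HEK293T lysate (495 µg per sample, in Tris/CHAPS/IGEPAL buffer with protease inhibitors) was exposed in triplicate for 3 h to fragment at 200 µM or to vehicle, then to Biotin-Ahx-Ub-VS at 0.5 µM final for 1 h. Labelled DUBs were enriched on NeutrAvidin, digested with LysC and trypsin, and analysed by diaPASEF LC-MS/MS. Spectronaut label-free quantities were normalised to the global median, and values are average log2 ratios of fragment over vehicle from an unpaired t-test. Only proteins with ≥2 unique peptides were used.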

USP36 = biological target: T1, USP36 (UniProt Q9P275)
T1 sequence (whole entry): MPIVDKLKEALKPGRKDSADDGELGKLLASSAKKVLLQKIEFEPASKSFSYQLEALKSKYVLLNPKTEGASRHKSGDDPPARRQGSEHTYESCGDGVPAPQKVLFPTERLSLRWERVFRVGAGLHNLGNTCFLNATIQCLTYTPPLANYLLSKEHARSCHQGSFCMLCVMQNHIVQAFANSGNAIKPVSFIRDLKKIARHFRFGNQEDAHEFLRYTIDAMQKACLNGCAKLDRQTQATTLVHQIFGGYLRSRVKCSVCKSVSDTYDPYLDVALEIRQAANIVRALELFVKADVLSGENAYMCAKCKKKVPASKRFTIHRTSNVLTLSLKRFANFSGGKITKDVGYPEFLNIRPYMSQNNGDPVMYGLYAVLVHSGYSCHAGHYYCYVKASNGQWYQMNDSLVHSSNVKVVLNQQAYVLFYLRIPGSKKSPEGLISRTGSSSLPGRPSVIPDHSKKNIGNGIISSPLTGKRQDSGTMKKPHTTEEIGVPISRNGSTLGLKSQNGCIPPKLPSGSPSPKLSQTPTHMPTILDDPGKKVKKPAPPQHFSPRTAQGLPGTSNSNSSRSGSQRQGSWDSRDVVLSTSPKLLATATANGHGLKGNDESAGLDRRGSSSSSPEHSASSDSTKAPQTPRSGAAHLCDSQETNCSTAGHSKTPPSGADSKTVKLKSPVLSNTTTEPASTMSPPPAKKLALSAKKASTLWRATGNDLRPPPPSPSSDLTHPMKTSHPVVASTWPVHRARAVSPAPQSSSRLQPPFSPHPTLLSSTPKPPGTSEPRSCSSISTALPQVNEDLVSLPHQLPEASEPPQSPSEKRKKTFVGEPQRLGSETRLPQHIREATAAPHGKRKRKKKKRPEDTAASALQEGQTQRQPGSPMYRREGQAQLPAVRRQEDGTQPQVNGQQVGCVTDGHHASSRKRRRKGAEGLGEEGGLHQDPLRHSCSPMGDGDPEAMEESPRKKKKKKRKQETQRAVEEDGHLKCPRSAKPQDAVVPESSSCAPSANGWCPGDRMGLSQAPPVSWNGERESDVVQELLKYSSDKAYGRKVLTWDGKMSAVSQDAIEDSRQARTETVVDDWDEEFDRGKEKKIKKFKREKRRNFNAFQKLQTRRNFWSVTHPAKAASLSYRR
Summary of the method: as §1

USP38 = biological target: T2, USP38 (UniProt Q8NB14)
T2 sequence (whole entry): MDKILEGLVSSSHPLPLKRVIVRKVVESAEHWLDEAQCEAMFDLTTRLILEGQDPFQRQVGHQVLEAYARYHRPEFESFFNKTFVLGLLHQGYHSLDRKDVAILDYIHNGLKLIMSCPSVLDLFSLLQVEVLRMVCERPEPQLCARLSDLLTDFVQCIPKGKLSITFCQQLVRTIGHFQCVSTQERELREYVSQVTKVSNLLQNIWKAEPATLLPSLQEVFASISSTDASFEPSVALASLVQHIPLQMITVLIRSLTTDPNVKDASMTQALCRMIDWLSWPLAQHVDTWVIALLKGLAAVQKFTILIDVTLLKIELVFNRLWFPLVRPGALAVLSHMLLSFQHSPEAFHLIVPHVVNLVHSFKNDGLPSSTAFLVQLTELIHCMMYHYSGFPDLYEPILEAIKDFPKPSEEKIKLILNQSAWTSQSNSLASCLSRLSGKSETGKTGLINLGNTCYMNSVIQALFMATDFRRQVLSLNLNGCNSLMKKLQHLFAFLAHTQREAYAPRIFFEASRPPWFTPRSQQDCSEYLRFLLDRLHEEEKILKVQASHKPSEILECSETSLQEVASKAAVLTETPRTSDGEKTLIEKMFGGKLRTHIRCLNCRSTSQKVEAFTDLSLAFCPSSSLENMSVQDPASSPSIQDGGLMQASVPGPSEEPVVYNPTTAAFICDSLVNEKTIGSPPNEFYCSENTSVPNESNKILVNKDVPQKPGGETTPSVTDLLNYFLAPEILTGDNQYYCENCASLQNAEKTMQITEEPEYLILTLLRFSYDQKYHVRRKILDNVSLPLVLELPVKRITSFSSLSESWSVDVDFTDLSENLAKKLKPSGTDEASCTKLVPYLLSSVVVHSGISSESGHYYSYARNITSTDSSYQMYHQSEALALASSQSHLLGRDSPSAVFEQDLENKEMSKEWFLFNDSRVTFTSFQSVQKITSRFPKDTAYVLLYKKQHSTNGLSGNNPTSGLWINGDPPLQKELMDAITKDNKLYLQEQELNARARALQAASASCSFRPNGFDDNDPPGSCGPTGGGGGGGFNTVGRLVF
Summary of the method: as §1

USP39 = biological target: T3, USP39 (UniProt Q53GS9)
T3 sequence (whole entry): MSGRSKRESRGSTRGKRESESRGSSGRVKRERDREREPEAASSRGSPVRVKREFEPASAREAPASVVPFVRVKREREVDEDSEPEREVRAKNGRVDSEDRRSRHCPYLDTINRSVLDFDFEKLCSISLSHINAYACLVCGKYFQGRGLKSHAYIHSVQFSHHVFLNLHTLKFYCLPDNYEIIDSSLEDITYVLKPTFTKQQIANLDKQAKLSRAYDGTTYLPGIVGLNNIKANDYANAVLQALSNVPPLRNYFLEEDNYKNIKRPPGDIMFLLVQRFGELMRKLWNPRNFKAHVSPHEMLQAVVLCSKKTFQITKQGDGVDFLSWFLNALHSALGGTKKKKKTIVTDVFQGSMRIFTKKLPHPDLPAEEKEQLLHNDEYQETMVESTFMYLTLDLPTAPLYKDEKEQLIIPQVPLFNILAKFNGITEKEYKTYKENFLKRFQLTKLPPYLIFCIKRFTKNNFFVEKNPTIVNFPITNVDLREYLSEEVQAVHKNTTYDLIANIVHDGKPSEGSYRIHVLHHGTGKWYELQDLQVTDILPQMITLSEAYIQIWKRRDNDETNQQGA
Summary of the method: as §1

USP4 = biological target: T4, USP4 (UniProt Q13107)
T4 sequence (whole entry): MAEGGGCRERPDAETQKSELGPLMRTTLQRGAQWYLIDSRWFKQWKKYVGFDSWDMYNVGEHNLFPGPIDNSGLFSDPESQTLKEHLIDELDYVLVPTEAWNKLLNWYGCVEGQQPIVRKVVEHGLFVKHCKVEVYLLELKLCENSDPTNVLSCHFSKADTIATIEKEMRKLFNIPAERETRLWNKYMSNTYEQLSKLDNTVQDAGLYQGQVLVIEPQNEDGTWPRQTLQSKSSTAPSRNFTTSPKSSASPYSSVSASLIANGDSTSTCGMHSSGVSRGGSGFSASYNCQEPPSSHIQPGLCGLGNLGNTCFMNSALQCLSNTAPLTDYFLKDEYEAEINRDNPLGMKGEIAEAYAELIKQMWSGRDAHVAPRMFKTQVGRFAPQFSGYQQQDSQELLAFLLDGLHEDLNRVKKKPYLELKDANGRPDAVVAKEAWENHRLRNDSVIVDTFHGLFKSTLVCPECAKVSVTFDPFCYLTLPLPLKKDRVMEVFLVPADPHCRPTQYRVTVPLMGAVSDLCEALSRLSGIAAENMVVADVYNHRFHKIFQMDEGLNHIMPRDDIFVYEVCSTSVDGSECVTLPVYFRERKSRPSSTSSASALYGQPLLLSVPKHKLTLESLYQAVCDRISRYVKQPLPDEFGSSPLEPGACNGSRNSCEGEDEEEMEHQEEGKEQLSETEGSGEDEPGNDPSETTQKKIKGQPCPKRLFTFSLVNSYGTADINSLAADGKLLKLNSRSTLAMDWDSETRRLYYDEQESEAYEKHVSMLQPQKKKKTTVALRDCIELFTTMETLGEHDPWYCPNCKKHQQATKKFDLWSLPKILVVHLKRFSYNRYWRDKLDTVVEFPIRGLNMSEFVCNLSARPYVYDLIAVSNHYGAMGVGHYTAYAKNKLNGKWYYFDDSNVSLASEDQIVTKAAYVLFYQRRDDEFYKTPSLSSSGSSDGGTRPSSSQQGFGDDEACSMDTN
Summary of the method: as §1

Measured: log2 ratio of Biotin-Ahx-Ub-VS probe labelling

Chain of USP34 (Q70CQ2 whole entry, the tested form may be a part): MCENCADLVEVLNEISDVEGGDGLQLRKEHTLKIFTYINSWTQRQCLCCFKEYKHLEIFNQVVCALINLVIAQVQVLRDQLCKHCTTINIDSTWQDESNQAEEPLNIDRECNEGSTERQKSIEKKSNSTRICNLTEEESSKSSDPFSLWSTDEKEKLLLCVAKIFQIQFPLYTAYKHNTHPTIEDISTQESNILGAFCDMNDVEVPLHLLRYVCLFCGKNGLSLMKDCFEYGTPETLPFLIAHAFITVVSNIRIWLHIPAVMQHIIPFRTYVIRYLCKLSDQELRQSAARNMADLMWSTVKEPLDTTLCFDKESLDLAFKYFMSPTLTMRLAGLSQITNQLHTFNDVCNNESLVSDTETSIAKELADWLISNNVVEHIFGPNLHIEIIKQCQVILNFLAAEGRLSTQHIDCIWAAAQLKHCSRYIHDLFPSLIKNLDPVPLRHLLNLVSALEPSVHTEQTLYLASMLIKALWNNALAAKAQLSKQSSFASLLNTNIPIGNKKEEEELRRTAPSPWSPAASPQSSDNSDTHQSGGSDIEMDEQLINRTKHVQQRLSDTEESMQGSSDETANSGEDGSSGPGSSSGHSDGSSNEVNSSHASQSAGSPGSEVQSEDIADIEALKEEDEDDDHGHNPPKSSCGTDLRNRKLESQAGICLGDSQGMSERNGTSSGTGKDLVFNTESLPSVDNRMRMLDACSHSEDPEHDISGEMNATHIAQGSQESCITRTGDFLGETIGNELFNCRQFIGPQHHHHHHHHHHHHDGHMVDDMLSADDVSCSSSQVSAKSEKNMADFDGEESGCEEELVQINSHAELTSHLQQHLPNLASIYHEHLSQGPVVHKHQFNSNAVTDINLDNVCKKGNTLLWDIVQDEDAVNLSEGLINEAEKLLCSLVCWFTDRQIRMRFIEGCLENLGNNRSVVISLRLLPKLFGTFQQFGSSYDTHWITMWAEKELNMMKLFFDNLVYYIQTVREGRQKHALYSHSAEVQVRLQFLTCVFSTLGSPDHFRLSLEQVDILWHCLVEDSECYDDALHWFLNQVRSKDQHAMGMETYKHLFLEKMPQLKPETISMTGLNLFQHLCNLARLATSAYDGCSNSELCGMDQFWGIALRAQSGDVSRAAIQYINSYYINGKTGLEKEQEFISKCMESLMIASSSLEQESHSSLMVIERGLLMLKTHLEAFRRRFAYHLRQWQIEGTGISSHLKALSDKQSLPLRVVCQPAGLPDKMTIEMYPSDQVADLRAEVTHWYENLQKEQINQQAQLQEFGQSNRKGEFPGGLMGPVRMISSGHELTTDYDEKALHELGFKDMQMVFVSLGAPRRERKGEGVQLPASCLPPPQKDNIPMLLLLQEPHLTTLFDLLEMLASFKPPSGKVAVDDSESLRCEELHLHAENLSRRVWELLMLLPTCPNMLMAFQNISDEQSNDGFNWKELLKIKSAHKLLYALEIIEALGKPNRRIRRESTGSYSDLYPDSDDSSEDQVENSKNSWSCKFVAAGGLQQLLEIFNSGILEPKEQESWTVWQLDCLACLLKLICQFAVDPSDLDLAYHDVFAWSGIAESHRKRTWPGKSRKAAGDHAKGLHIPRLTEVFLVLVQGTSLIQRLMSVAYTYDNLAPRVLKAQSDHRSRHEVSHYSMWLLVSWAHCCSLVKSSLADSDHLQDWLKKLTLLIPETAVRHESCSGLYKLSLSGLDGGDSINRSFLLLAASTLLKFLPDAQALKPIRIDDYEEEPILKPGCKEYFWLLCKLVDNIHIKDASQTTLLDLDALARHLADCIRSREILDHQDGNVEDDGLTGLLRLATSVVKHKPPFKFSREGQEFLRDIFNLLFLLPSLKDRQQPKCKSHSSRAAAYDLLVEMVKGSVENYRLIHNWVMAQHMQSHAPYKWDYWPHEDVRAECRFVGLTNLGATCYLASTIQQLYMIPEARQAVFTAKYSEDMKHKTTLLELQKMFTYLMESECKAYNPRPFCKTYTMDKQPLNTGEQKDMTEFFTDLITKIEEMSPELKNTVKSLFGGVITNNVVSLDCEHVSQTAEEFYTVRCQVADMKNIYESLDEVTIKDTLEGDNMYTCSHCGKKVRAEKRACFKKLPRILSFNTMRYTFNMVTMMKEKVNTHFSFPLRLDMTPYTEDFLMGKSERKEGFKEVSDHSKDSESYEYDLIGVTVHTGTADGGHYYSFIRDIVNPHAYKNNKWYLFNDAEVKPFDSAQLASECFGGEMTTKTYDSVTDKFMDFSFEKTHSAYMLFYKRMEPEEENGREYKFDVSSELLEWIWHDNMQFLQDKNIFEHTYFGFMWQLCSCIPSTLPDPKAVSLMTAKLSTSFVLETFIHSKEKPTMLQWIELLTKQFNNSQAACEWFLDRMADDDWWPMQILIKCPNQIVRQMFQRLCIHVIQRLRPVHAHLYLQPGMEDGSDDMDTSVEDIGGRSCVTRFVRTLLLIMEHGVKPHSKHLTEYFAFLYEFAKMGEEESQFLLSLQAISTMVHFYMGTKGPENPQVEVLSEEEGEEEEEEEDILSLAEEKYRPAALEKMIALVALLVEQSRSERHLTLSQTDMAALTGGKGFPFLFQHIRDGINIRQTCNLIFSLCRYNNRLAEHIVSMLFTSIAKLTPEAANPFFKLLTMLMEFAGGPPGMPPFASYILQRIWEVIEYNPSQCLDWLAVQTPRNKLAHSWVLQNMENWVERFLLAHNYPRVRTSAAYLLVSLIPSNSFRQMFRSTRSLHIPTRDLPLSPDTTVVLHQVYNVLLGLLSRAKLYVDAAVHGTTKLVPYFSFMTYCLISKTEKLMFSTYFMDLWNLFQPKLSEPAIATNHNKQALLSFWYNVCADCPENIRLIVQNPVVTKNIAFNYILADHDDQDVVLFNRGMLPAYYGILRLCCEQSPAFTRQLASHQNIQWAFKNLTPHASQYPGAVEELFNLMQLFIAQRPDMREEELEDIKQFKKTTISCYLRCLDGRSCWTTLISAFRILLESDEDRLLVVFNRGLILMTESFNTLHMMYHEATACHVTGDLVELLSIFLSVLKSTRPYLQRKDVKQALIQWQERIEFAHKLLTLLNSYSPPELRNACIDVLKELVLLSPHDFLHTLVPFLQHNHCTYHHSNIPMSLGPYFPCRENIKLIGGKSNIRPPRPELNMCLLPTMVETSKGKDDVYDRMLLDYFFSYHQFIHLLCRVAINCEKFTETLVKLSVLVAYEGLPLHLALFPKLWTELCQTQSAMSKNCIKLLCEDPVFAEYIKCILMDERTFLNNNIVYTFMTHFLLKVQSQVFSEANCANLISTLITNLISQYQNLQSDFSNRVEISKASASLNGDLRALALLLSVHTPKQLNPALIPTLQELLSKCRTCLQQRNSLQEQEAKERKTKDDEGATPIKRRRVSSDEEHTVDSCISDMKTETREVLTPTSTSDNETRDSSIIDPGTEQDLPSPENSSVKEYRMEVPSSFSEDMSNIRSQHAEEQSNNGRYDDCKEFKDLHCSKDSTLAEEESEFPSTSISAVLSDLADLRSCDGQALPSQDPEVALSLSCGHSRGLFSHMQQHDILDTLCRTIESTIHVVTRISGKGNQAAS

Cc1ccc(C)c(NC(=O)CCl)c1
inactive: USP34 -0.458 | USP36 -0.1 | USP38 -0.159 | USP39 0.199 | USP4 -0.443
